The results in this text go back to PubChem BioAssay (EPA / NIEHS).

Active and inactive are the calls of the source. Rule for the calls: active = hit-call score of the fitted dose curve at least 0.9, where 1 is the maximum; inactive = score below 0.9.

A word on the AC50: it is the concentration giving half of the maximal activity seen.

Assay [1] has as its target Transcription factor E2F1 (Homo sapiens) (UniProt Q01094). As to the kind of experiment: ATG_E2F_CIS: Attagene CIS-FACTORIAL HepG2 Assay for human E2F Transcription Factor 1 (AID 2282935). The following applies: HepG2 Attagene cis-reporter, E2F reporter RNA transcripts; actives raise or lower the signal. In outline:
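Transient MRTU transfection of HepG2; 24 h compound exposure; RNA → oligo(dT) RT → PCR → FAM label → HpaI cut → CE fluorescence. Gain/loss of signal fit against DMSO.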

Assay [2] in a line: ATG_E_Box_CIS: Attagene CIS-FACTORIAL HepG2 Assay for human Enhancer Box (E-box) (AID 2282936). As to conditions: HepG2 E-box cis-reporter transcription, actives raise or lower the signal. In outline:
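Transiently transfected HepG2, endogenous TF-driven reporters, 24 h dosing. Readout: RT-PCR plus capillary electrophoresis of fluorescent reporter fragments. Gain or loss of signal fitted bidirectionally against DMSO baseline.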

The nature of assay [3]: ATG_M_61_CIS: Attagene CIS-FACTORIAL HepG2 Assay for M61 Transcription Factor (Internal Marker) (AID 2282937). The following applies: HepG2 Attagene CIS-FACTORIAL M61 internal marker reporter; actives raise or lower the signal. In outline: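 Transfect HepG2 with MRTUs; dose 24 h; isolate RNA; reverse-transcribe with DNase I treatment; PCR-amplify, FAM-label and cut with HpaI for 2 h at 37 C; resolve by CE. Bidirectional fitting against DMSO.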

Assay [4] is described as follows: ATG_EGR_CIS: Attagene CIS-FACTORIAL HepG2 Assay for human Early Growth Response 1 (EGR1) (AID 2282938). As to conditions: HepG2 Attagene CIS-FACTORIAL EGR reporter mRNA; actives raise or lower the signal. In outline:
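After a 24 h treatment of transiently transfected HepG2 cells, total RNA was reverse-transcribed and reporter sequences PCR-amplified, labelled and run on capillary electrophoresis. Reporters sit under cis-regulatory promoters sensing endogenous factors.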

Assay [5] can be described thus: ATG_M_19_CIS: Attagene CIS-FACTORIAL HepG2 Assay for M19 Transcription Factor (Internal Marker) (AID 2282939). As to conditions: HepG2 Attagene CIS-FACTORIAL M19 internal marker reporter; actives raise or lower the signal. An outline of the steps: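 Following a 24 h exposure, RNA from transfected HepG2 cells was reverse-transcribed, PCR-amplified with reporter-specific primers, end-labelled with 6-FAM and HpaI-digested before capillary separation. Values represent gain or loss versus DMSO.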

Assay [6] in a line: ATG_ERE_CIS: Attagene CIS-FACTORIAL HepG2 Assay for Estrogen Response Element (ERE) (AID 2282940). As to conditions: HepG2 ERE cis-reporter, Attagene RNA transcript; actives raise or lower the signal. In outline:
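HepG2, transient cis-reporter units, 24 h exposure. RNA isolated, oligo(dT) RT, reporter-specific PCR, FAM extension, HpaI cut, CE detection. Gain/loss-of-signal vs DMSO.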

A short description of assay [7]: ATG_Ets_CIS: Attagene CIS-FACTORIAL HepG2 Assay for human Erythroblast Transformation Specific (ETS) (AID 2282941). As to conditions: HepG2 ETS cis-reporter transcription, actives raise or lower the signal. An outline of the steps: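 Endogenous transcription factor activity read as reporter mRNA via RT-PCR and capillary electrophoresis, with gain or loss fitted bidirectionally against DMSO. Human HepG2 liver cells, transiently transfected CIS reporter constructs, 24 h exposure.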

Assay [8] concerns the target Hepatocyte nuclear factor 3-beta (Homo sapiens) (UniProt Q9Y261). As to the kind of experiment: ATG_FoxA2_CIS: Attagene CIS-FACTORIAL HepG2 Assay for human Forkhead box A2 (FOXA2) (AID 2282942). The following applies: HepG2 cis-reporter transcription factor activity, 24 h; actives raise or lower the signal. An outline of the steps:
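24 h dosing of HepG2 bearing cis-reporter constructs; mRNA readout by RT-PCR/CE fluorescence; bidirectional fit, DMSO baseline.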

The nature of assay [9]: ATG_GATA_CIS: Attagene CIS-FACTORIAL HepG2 Assay for human GATA Binding Protein (AID 2282944). As to conditions: HepG2 GATA cis-element reporter, Attagene multiplex mRNA; actives raise or lower the signal. An outline of the steps: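 DMSO serves as negative control and baseline for bidirectional fitting of reporter mRNA changes. HepG2 cells bearing transiently transfected cis-promoter reporters were exposed 24 h; transcripts detected via RT-PCR and capillary electrophoresis.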

Assay [10] can be described thus: ATG_GLI_CIS: Attagene CIS-FACTORIAL HepG2 Assay for human Zinc Finger Protein GLI1 (AID 2282945). As to conditions: HepG2, Attagene cis-factorial reporter mRNA, GLI element; actives raise or lower the signal. In outline:
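Transiently transfected HepG2 cells report endogenous transcription factor activity via cis-element-driven reporter units. After 24 h compound exposure, reporter mRNA was measured by RT-PCR with capillary electrophoresis; bidirectional fitting against DMSO baseline.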

In assay [11] the target is Bile acid receptor (Homo sapiens) (UniProt Q96RI1). As to the kind of experiment: ATG_IR1_CIS: Attagene CIS-FACTORIAL HepG2 Assay for human Nuclear Receptor Subfamily 1 Group H Member 4 (NR1H4), IR1 submotif (AID 2282946). The following applies: IR1 reporter transcription, actives raise or lower the signal. An outline of the steps: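 Fluorescence of capillary-separated, HpaI-digested RT-PCR reporter products gave IR1-element mRNA induction in HepG2 cells 24 h after dosing. Endogenous transcription factors drove the cis-regulated reporters; activity was fitted bidirectionally against DMSO.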
Chain of Bile acid receptor (Homo sapiens) (Q96RI1 whole entry, looked up): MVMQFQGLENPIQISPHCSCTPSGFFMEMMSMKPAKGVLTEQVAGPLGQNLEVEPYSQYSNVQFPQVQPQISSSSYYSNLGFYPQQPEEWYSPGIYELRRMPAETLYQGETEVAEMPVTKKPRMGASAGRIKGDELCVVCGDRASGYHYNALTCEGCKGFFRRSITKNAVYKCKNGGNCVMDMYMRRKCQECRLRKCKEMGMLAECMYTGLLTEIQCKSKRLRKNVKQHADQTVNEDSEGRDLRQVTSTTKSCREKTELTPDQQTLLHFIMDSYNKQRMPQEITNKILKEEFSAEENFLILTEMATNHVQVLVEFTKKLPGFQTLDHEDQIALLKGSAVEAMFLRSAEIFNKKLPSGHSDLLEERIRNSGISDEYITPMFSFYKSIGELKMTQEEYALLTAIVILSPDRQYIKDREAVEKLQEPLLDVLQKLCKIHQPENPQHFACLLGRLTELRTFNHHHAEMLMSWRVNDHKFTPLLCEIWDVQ

Assay [12] is described as follows: ATG_ISRE_CIS: Attagene CIS-FACTORIAL HepG2 Assay for human Interferon Regulatory Factor 1 (IRF1) binding to an Interferon-Stimulated Response Element (ISRE) (AID 2282948). As to conditions: HepG2 ISRE cis-reporter (Attagene), mRNA transcription readout; actives raise or lower the signal. An outline of the steps:
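Endogenous transcription factor activity read as reporter transcript abundance via RT-PCR and capillary electrophoresis. HepG2 cells transiently transfected, 24 h chemical exposure. Gain or loss fitted against DMSO baseline.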

The nature of assay [13]: ATG_M_06_CIS: Attagene CIS-FACTORIAL HepG2 Assay for M06 Transcription Factor (Internal Marker) (AID 2282950). The following applies: HepG2 Attagene CIS-FACTORIAL M06 internal marker reporter; actives raise or lower the signal. An outline of the steps:
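Fluorescence-labelled RT-PCR products from cis-promoter reporter units, cut with HpaI and resolved by capillary electrophoresis, give the signal. Cells are human HepG2, dosed for 24 h. Serves as background control, fitted relative to DMSO.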

Assay [14] addresses Hypoxia-inducible factor 1-alpha (Homo sapiens) (UniProt Q16665). Kind of assay: ATG_HIF1a_CIS: Attagene CIS-FACTORIAL HepG2 Assay for human Hypoxia Inducible Factor 1 (HIF1A) (AID 2282951). The following applies: HepG2 Attagene cis-factorial HIF1a reporter transcription; actives raise or lower the signal. An outline of the steps:
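After 24 h chemical exposure of reporter-transfected HepG2 cells, reporter cDNA was PCR-amplified, labelled by 6-FAM primer extension (2 min 95 C, 20 s 68 C, 10 min 72 C), HpaI-cut (2 h, 37 C) and analysed by CE.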

Assay [15] addresses Hepatocyte nuclear factor 6 (Homo sapiens) (UniProt Q9UBC0). Kind of assay: ATG_HNF6_CIS: Attagene CIS-FACTORIAL HepG2 Assay for human Hepatocyte Nuclear Factor 6 (HNF6) (AID 2282952). As to conditions: HepG2 Attagene cis-factorial HNF6 reporter transcription; actives raise or lower the signal. In outline:
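Twenty-four-hour chemical treatment of reporter-transfected HepG2 cells precedes RNA isolation, DNase-treated reverse transcription and PCR of reporter sequences. Labelled fragments are sized by capillary electrophoresis and fitted bidirectionally versus DMSO.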

Assay [16] concerns the target Heat shock factor protein 1 (Homo sapiens) (UniProt Q00613). As to the kind of experiment: ATG_HSE_CIS: Attagene CIS-FACTORIAL HepG2 Assay for human Heat Shock Transcription Factor 1 (HSE) (AID 2282953). The following applies: HepG2 HSE cis-reporter, Attagene RNA transcription; actives raise or lower the signal. An outline of the steps:
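After a 24 h incubation with test chemical, transfected HepG2 cells were harvested for RNA; reporter transcripts were measured by RT-PCR and capillary electrophoresis. Values reflect gain or loss of signal relative to DMSO.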

A short description of assay [17]: ATG_MRE_CIS: Attagene CIS-FACTORIAL HepG2 Assay for human Metal Responsive Element (MRE) (AID 2282954). The following applies: HepG2 MRE cis-reporter transcription, Attagene multiplex; actives raise or lower the signal. An outline of the steps: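 RT-PCR/capillary electrophoresis readout of reporter mRNA, 24 h post-dosing, in HepG2 cells transfected with multiplexed cis-regulated reporter constructs. Gain or loss of signal fitted bidirectionally against DMSO baseline.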

Assay [18] can be described thus: ATG_M_32_CIS: Attagene CIS-FACTORIAL HepG2 Assay for M32 Transcription Factor (Internal Marker) (AID 2282949).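 Note: background control marker of the multiplexed CIS panel rather than a real target.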 The following applies: HepG2 Attagene cis-factorial M32 reporter, mRNA; actives raise or lower the signal. In outline:
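Transient MRTU transfection of HepG2; 24 h compound treatment; TriZol RNA, oligo(dT) RT, reporter PCR, 6-FAM primer extension, HpaI cut, CE. Gain/loss of signal vs DMSO.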

Assay [19] can be described thus: ATG_FoxO_CIS: Attagene CIS-FACTORIAL HepG2 Assay for human Forkhead box O (FoxO) (AID 2282943). The following applies: HepG2 Attagene cis-reporter, FoxO element, mRNA; actives raise or lower the signal. An outline of the steps:
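Transfected HepG2 reporter cells exposed to test chemical for 24 h; reporter RNA measured by reverse transcription, PCR and fluorescent capillary electrophoresis; curves fitted for increases and decreases against DMSO.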

A short description of assay [20]: ATG_GRE_CIS: Attagene CIS-FACTORIAL HepG2 Assay for human Glucocorticoid Response Elements (GRE) (AID 2282947). As to conditions: HepG2 GRE cis-reporter, Attagene multiplex mRNA; actives raise or lower the signal. In outline:
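Read-out: fluorescent reporter-transcript fragments separated by capillary electrophoresis after RT-PCR. Transiently transfected HepG2 cells carrying cis-element-driven reporter units were dosed for 24 h; gain or loss of signal fitted against DMSO control.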

Chain of Hypoxia-inducible factor 1-alpha (Homo sapiens) (Q16665 whole entry, looked up): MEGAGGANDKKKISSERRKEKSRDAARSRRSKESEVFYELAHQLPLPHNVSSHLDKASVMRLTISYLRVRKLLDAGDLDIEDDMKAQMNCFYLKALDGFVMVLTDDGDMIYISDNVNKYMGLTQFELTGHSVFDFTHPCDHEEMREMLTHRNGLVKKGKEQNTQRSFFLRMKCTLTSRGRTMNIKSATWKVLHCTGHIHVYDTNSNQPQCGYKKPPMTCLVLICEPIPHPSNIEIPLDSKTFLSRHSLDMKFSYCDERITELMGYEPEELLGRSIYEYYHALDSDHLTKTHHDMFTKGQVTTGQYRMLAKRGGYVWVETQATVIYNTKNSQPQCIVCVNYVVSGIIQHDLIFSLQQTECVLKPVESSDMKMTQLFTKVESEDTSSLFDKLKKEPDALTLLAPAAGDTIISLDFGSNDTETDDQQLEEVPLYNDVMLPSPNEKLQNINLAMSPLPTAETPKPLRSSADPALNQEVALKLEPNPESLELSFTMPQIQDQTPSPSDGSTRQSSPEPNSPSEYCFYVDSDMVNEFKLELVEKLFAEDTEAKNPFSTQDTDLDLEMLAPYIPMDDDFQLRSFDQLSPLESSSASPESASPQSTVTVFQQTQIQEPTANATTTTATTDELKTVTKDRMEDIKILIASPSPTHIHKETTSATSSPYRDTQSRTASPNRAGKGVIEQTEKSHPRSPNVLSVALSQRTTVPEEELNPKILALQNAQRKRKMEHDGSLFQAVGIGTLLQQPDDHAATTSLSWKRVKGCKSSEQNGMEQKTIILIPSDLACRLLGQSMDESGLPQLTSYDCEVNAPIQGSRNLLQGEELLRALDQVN
Chain of Hepatocyte nuclear factor 6 (Homo sapiens) (Q9UBC0 whole entry, looked up, the tested form may be a part): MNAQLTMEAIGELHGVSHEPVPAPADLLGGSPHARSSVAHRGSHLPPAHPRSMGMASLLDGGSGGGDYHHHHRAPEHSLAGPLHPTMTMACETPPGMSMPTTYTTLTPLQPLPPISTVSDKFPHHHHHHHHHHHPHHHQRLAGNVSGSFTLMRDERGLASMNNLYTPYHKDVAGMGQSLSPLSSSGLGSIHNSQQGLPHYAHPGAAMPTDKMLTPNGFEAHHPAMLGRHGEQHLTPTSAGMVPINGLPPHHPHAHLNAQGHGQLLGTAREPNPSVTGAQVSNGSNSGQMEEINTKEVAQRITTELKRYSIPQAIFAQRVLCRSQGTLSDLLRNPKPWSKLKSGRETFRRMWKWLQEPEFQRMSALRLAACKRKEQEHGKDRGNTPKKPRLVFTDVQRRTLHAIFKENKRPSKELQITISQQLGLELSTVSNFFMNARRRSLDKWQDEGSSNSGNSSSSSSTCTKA
Chain of Hepatocyte nuclear factor 3-beta (Homo sapiens) (Q9Y261 whole entry, looked up): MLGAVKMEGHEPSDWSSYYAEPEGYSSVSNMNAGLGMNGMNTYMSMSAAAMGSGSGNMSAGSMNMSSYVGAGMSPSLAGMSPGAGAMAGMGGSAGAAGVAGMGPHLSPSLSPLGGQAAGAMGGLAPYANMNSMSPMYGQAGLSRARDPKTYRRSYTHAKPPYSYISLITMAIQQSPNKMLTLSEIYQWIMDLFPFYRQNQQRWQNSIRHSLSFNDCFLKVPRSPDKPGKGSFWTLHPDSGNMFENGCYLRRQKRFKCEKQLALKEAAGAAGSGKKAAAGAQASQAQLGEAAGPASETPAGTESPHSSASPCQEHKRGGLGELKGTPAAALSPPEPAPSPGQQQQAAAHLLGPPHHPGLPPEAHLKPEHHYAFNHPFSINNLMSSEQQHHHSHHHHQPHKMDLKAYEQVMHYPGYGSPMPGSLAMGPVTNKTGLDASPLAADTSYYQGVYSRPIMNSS
Chain of Transcription factor E2F1 (Homo sapiens) (Q01094 whole entry, looked up): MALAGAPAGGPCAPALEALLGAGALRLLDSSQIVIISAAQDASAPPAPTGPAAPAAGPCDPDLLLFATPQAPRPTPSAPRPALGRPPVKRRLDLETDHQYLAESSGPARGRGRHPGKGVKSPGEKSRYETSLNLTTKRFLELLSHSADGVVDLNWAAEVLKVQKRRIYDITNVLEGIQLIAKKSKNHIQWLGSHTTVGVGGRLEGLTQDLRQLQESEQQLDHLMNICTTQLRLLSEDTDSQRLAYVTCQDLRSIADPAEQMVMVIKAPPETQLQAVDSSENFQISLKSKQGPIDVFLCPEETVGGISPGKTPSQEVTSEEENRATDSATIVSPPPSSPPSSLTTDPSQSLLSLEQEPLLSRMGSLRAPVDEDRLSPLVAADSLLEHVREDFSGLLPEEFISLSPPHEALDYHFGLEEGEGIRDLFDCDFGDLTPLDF
Chain of Heat shock factor protein 1 (Homo sapiens) (Q00613 whole entry, looked up): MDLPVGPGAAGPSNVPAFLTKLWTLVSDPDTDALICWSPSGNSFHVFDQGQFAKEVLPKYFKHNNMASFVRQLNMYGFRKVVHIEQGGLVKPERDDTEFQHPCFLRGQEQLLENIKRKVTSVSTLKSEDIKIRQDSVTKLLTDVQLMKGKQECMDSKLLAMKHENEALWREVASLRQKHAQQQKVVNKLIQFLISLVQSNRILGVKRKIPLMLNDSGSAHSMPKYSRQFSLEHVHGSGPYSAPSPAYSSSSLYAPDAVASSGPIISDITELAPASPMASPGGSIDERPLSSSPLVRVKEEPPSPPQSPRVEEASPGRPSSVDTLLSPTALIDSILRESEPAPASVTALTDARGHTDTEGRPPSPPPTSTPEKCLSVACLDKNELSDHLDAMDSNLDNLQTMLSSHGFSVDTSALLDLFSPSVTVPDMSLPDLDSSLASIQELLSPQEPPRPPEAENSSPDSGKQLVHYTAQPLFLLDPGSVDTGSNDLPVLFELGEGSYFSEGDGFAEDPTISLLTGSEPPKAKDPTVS

Take `CCCC/C=C/C=C\C=O`: the outcome in assay [1], in [2], in [3], in assay [5], in assay [6] and in [7] was inactive. Besides, the call in assay [8], in [9], in [13], in assay [14] and in assay [15] was inactive. For the same molecule, the AC50 in assay [4] was 100 µM (active); in assay [10], 128 µM (active); in assay [11], 71.6 µM (active); in [12], 100 µM (active); in [16], 157 µM (active); in assay [17], 100 µM (active).

Take `CC(C)COC(=O)CC(C(=O)OCC(C)C)S(=O)(=O)O` (stereo not drawn): the call in assay [1], in assay [2], in assay [3], in [4], in assay [5] and in assay [6] was inactive. The result in assay [7], in assay [8], in [9], in assay [10], in [12] and in [18] was inactive. For the same molecule, the molecule was classed as inactive in assay [13], in assay [15], in assay [16] and in assay [17].

Consider `CC1=C(O)C(=O)C(C)O1` (stereo not drawn), for which the result in assay [1], in assay [2], in assay [3], in [4], in [6] and in [7] was inactive. Moreover, the molecule was classed as inactive in [8], in [19], in assay [9], in assay [10], in [11] and in [20]. In addition, the result in assay [12], in assay [13], in [14], in [15], in [16] and in assay [17] was inactive.

With `CC(C)c1cc(C(C)C)cc(C(C)C)c1`, the molecule was classed as inactive in assay [1], in [3], in assay [4], in assay [5], in assay [20] and in assay [13]. The result in assay [14], in assay [15] and in assay [17] was inactive. Further, the AC50 is 23.7 µM (active) in [2]; 168 µM (active) in [6]; 169 µM (active) in assay [7]; 160 µM (active) in assay [8]; 178 µM (active) in assay [9]; 146 µM (active) in [10]. Also, the AC50 in assay [12] was 176 µM (active); in assay [18], 162 µM (active).
